# An excerpt weighted towards active compounds, which were near 11% of everything screened.
# ALDH1A1 inh – ALDH1A1 (human) enzyme inhibition. Purified ALDH1A1, NADH fluorescence, propionaldehyde substrate. 7.3% of 220,000 active. P00352. Potency, µM (doses to about 75.3 µM), actives largely listed as inhibitors; active means well fitted inhibition curve with a large enough effect, not every such curve was filed as active; inconclusive means small, poorly fitted or top-dose-only effect, or another doubt; inactive means no such curve, though single readings can be large or run the other way
# PNC assembly inh – inhibitors of perinucleolar compartment assembly; 3.1% of 140,000 active; PC3M PTB-GFP, PNC prevalence imaging, 16 h; stronger effect = lower value; AID 2417; activity change (PNC), negative = inhibition, % at 10 µM;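 active means readout at or below -70, meaning at least 70% loss of cells showing the perinucleolar compartment, a nuclear body marking cancer cells; inconclusive means readout between -30 and a set limit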
#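 Read-out is percentage of cells bearing a perinucleolar compartment, from automated 20x imaging of fixed, Hoechst-stained PC3M PTB-GFP cells. Cells were seeded 4 h, then exposed 16 h to compound (23 nl of library stock) in duplicate plates.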
# HTT aggregate – mutant huntingtin aggregation inhibition | PC12 HttQ103-GFP aggregates, Acumen cytometry, 40 h | Potency, µM (titrated, usually from 46.1 µM), most hits filed as inhibitors | 1.1% of 220,000 active; further: nearly all actives have a fitted effect of over 60% in size
#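 Huntingtin Q103 exon 1–GFP aggregates in induced PC12 cells (100 nM tebufenozide) were quantified by cytometry from lysates, with compounds dosed in titration.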
# RGS12 GoLoco inh – blocks human Gai1 binding to RGS12 GoLoco peptide, red readout. Potency, µM (doses to about 61.6 µM), most hits filed as inhibitors. P63096. Gai1:RGS12 GoLoco peptide FP, rhodamine, 10 min. AID 880. 0.44% of 230,000 active; active means well fitted inhibition curve with a large enough effect, not every such curve was filed as active; inactive means no such curve, though single readings can be large or run the other way; further: nearly all actives have a fitted effect of over 30% in size
# Target sequence (P63096 whole entry, looked up): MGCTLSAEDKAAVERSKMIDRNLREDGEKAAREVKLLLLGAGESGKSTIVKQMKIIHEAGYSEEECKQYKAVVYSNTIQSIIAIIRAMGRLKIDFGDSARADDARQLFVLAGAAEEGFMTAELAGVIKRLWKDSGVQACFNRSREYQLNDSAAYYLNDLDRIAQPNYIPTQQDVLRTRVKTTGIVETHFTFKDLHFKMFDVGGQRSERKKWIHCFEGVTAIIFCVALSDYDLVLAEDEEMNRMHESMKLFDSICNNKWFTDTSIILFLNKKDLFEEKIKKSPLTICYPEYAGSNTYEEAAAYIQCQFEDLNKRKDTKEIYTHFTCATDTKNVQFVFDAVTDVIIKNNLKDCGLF
# HTT cytoprotect – Huntington cell model cytoprotection by ATP luminescence. PC12 HTT-Q103 induced, cytoprotection, ATP luminescence, 40 h. 0.14% of 230,000 active. Potency, µM (titrated, usually from 56.4 µM), most hits filed as activators; further: nearly all actives have a fitted effect of over 45% in size
#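 PC12 cells stably carrying ecdysone-inducible Htt exon 1 (Q103)–GFP were induced with 100 nM tebufenozide (final) alongside library compounds in a dose series. Cytoprotection was scored as retained ATP by ATPlite luminescence.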
# HPGD block – inhibitors of human 15-hydroxyprostaglandin dehydrogenase (HPGD) | purified HPGD, NADH fluorescence kinetic, PGE2 substrate | P15428 | 4.3% of 150,000 active | Potency, µM, hits mostly inhibitors; active means well fitted inhibition curve with a large enough effect, not every such curve was filed as active; inconclusive means small, poorly fitted or top-dose-only effect, or another doubt; inactive means no such curve, though single readings can be large or run the other way
# Target sequence (P15428 whole entry, looked up): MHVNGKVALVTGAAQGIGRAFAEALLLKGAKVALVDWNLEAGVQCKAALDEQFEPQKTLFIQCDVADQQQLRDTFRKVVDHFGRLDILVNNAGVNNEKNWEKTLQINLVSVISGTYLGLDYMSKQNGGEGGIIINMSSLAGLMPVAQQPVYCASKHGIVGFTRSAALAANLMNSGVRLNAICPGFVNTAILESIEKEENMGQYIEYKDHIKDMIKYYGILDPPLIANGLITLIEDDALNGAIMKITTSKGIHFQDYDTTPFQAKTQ
#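 NADH formation kinetics: reaction with 30 uM PGE2 and 1 mM NAD+ (final), 20 nM enzyme, Tris-HCl pH 8 with Tween 20, after 15 min compound preincubation at room temperature. Fluorescence change, last versus first of five reads.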
# Hits are given with their value; n = inactive; u = inconclusive; x = no result given; ! = a repeat was not active; [ ] = another dose, or the depositor's remark. Unless noted, the call rests on the fitted dose curve; in most records, active means well fitted curve in the direction sought with a large enough effect; inconclusive means small, poorly fitted or top-dose-only effect, or another doubt; inactive means no such curve, though single readings can be large; an effect the other way counts as inactive or inconclusive.
SMILES,ALDH1A1 inh,PNC assembly inh,HTT aggregate,RGS12 GoLoco inh,HTT cytoprotect,HPGD block
Cc1cc(SCC(=O)N/N=C/c2ccc(O)c(O)c2O)c(C)cc1Br,4.5µM,n,u,n,n,10µM
O=C(O)c1ccc(C(=O)c2ccc3c(c2)C(=O)N(CC2CCCO2)C3=O)cc1 (stereo not drawn),u,x,n[9.22 µM],n,n[10 µM],x
COC(=O)Cc1[nH]nc2c1C(c1ccc(O)c(OC)c1)C(C#N)=C(N)O2 (stereo not drawn),x,x,n[9.22 µM],n,n[10 µM],x
Cc1nc(NCc2ccccc2)c2nc(-c3ccccc3)n(CCCN3CCCCC3C)c2n1 (stereo not drawn),u,x,x,n,n,u
COc1cccc(-c2nnc(NC(=O)c3ccc(S(=O)(=O)N4CC(C)OC(C)C4)cc3)o2)c1 (stereo not drawn),n,n,4µM,n,n[10 µM],n
Cc1ccc(-c2nnc3ccc(SCC(=O)N4CCCc5ccccc54)nn23)cc1,u,n,u,n,n[10 µM],n
O=C(O)/C=C/C(=O)NNC(=O)c1cccc(Br)c1,20µM,n,n,n,n[1.9 µM],n
CC(C)(C)c1ccc(C(O)CCCN2CCC(C(O)(c3ccccc3)c3ccccc3)CC2)cc1 (stereo not drawn),n,n,22µM,n,n,n
Cc1ccc(NC(=O)Cn2c(O)c(N=NC(N)=O)c3ccccc32)cc1,x,x,n[9.22 µM],n,n[10 µM],x
CCOc1ccc(-c2nnc3sc(COc4ccccc4)nn23)cc1,n,n,n,n,n,n
COC(=O)c1ccccc1NC(=O)/C=C/c1ccco1,25µM,n,n,n,n[1.9 µM],n
CCN(CC)CCNC(=O)c1ccc(N2CCCCC2)c(NS(=O)(=O)c2ccc(C)cc2)c1,20µM,n,n,n,n[10 µM],n
C=CCC1C=CC(Oc2ccc(F)cc2C)C(CO)O1 (stereo not drawn),n[13.5 µM],x,x,x,n[10 µM],x
O=C(COC(=O)c1ccc(NS(=O)(=O)c2cccs2)cc1)Nc1nc2c(F)c(F)c(F)cc2s1,n,x,n,n,n,x
CC(=O)N1CCc2ccc(NC(=O)c3c(-c4c(Cl)cccc4Cl)noc3C)cc21,n,x,n[9.22 µM],n,n[10 µM],x
CCOC(=O)c1ccc(N2CCCCC2)c(NS(=O)(=O)c2cccc(C(F)(F)F)c2)c1,x,x,n[9.22 µM],n,n[10 µM],x
NC(=O)COc1ccc(-c2noc(COc3ccccc3[N+](=O)[O-])n2)cc1,n,x,n,n,n,x
O=C(O)c1ccccc1NC(=S)NC(=O)c1sc2ccccc2c1Cl,u,x,n,n,n,x
N=C(CC(O)COc1ccccc1-c1ccccc1)N1CCCCC1 (stereo not drawn),n,x,x,n,n,x
CC(=O)C1=C(O)CC(c2ccccc2)CC1=NCCc1c(C)[nH]c2ccc(C)cc12 (stereo not drawn),u,-119,n,n,x,n
CC(=O)c1ccc(NC(=S)NCCc2cccc(Cl)c2)cc1,n,x,n,n,n,x
CC1(C)Cn2c(nnc2-c2ccccc2)S1,n,n,n,n,n[0.074 µM],15.8µM
CCNC(=O)[C@@H]1O[C@@H](n2cnc3c(NCc4ccccc4)ncnc32)[C@@H](O)[C@H]1O,x,x,x,x,n[1.9 µM],x
Cc1cccc(C)c1NC(=O)C1c2cccc[n+]2CC(=O)N1Cc1ccc2c(c1)OCO2 (stereo not drawn),u,x,n,n,n,x
C=CCN(CC=C)S(=O)(=O)c1ccc(NC(=S)NC(=O)c2ccc(-c3ccccc3)cc2)cc1,3.16µM,n,n,n,n,u
SMILES,ALDH1A1 inh,PNC assembly inh,HTT aggregate,RGS12 GoLoco inh,HTT cytoprotect,HPGD block
O=C(NCC1CCCCC1)c1cc([N+](=O)[O-])ccc1N1CCOCC1,u,x,n,n,n[10 µM],x
Cc1cc(/C=C2\SC(=Nc3ccc(F)cc3)NC2=O)c(C)n1-c1ccc(S(N)(=O)=O)cc1,u,-99,u,n,n,n
O=C(Nc1nnc(-c2ccco2)o1)C1CC1,n,x,n,n,x,x
Cc1nnc(NC(=O)CSc2n[nH]c(-c3ccccc3)n2)s1,u,x,n[9.22 µM],n,n[10 µM],x
CC[C@@H](C)[C@@H](CO[C@@H](Cc1ccccc1)C(=O)N[C@@H](CCS(C)(=O)=O)C(=O)OC(C)C)NC[C@@H](N)CS,16µM,x,x,n,n,x
CCCn1c(-c2ccc(OC)cc2)nc2ccccc21,u,n,n[9.22 µM],n,n,n
Cc1ccc(Cn2cnc3c(nnn3Cc3ccc(Cl)cc3)c2=O)cc1,n,n,n,n,n,n
O[C@H]([C@H](O)[C@@H](O)c1nc2ccccc2[nH]1)[C@@H](O)c1nc2ccccc2[nH]1,n[13.5 µM],x,x,n[14.2 µM],n[10 µM],n
CC(C)C(C)(C#N)NC(=O)CSc1nc2scc(-c3ccco3)c2c(=O)n1-c1ccccc1 (stereo not drawn),11.2µM,n,u,n,n,n
O=C(COc1ccccc1[N+](=O)[O-])c1ccccc1,2µM,x,n[9.22 µM],n,n,x
O=C(Cc1ccccc1Cl)Nc1nc2ccccc2[nH]1,25µM,x,n[9.22 µM],n,n[10 µM],x
O=[N+]([O-])c1ccc(N/N=C/c2cn(Cc3ccc(F)cc3)c3ccccc23)nc1,18µM,n,n,n,n[10 µM],n
CN(C)S(=O)(=O)c1cccc(NC(=O)c2ccncc2)c1,n,u,n,n,n[10 µM],n
COc1cccc2cc(C(=O)C3=C(O)C(=O)N(CCN(C)C)C3c3ccc(Cl)cc3)oc12 (stereo not drawn),x,x,n[9.22 µM],n,n[10 µM],x
O=C(Nc1ccc2c(c1)OCO2)N1CCN(c2ccc(F)cc2)CC1,n,x,n[9.22 µM],n,n[10 µM],x
CCOc1ccc(Br)cc1S(=O)(=O)Nc1ccc(C(=O)Nc2ccccc2OC)cc1,15.8µM,u,n,n,n[0.074 µM],n
Cc1ccc2occ(/C=N/NC(N)=S)c(=O)c2c1,u,n,n,n,n[10 µM],n
Cc1sc2ncnc(SCC(=O)Nc3nc(-c4ccc(F)c(F)c4)cs3)c2c1C,n,x,n,n,n,x
O=C1C=C(Nc2ccc(O)cc2)C(=O)c2ccccc21,n,x,n[9.22 µM],n,n[10 µM],x
CC(=O)c1cc2c(cc1NC(=O)CCCC(=O)O)OCO2,n,n,n,n,n,n
O=C1NNC(=O)C2C3C=CC(C4CC34)C12 (stereo not drawn),25µM,n,n,n,n[10 µM],n
COc1ccc(CNC(=S)NCc2ccc(OC(C)C)cc2)cc1,14µM,n,n,n,n[10 µM],n
COc1cc(C2=NOC(C(=O)NCc3ccc(F)cc3)C2)cc(OC)c1OC (stereo not drawn),32µM,-121,n,n,n[10 µM],n
Cc1ccc(C(=O)c2cc([N+](=O)[O-])ccc2N2CCCCC2)cc1C,n,u,n,n,n[10 µM],n
O=C(/C=C1\NC2(CCCC2)Cc2ccccc21)C(=O)N/N=C/c1ccccc1O,4.5µM,n,n,n,x,n
COc1cc(NS(=O)(=O)c2ccc(F)cc2)c(OC)cc1NC(C)=O,7.9µM,n,n,n,n,n
Cc1[nH][nH]c(=O)c1C=NCc1cccc(C(F)(F)F)c1,n,x,n,n,n[10 µM],x
CCCCOc1ccc(N2C(=O)CC(NCCc3ccc(S(N)(=O)=O)cc3)C2=O)cc1 (stereo not drawn),u,-82.3,n,n,n,n
COCCN(C(=O)Cc1cccs1)c1nnc(-c2ccncc2)s1,13µM,n,n,n,n[10 µM],n
CN(C)c1ccc(-c2ccc3ncnc(N(C)C)c3c2)cc1,u,x,x,n,n,x

# High-throughput results: PubChem, National Center for Advancing Translational Sciences (NCATS)
